Inconclusive results are not listed. Active and inactive are the calls of the source. Rule for the calls, unless noted: active = hit-call score of the fitted dose curve at least 0.9, where 1 is the maximum; inactive = score below 0.9.
What was measured:
[1] = ATG_PBREM_CIS: Attagene CIS-FACTORIAL HepG2 Assay for human Phenobarbital-responsive Enhancer Module (PBREM) (AID 2282955); conditions: HepG2 PBREM cis-reporter, Attagene multiplexed transcription; actives raise or lower the signal
Outline: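 Fluorescence of labelled reporter cDNA fragments, resolved by capillary electrophoresis, gives mRNA induction in transfected HepG2 cells treated for 24 h; DMSO serves as negative control and baseline.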

[2] = target: Paired box protein Pax-6 (Homo sapiens) (UniProt P26367); test: ATG_Pax6_CIS: Attagene CIS-FACTORIAL HepG2 Assay for human Paired Box 6 (PAX6) (AID 2282956); conditions: HepG2 CIS-FACTORIAL PAX6 reporter transcription, RNA readout; actives raise or lower the signal
Chain of Paired box protein Pax-6 (Homo sapiens) (P26367 whole entry, looked up): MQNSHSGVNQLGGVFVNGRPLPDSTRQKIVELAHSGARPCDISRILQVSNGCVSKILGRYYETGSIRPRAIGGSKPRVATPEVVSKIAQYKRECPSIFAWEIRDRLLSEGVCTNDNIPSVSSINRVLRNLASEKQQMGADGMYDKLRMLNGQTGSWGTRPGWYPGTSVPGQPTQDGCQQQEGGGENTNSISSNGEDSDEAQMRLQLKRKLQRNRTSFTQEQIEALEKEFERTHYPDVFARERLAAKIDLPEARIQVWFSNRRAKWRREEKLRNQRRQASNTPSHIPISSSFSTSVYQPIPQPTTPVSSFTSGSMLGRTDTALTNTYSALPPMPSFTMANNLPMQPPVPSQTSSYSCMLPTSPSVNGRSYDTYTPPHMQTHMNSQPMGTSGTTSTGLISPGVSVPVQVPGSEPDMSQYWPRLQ
Outline: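 Read-out is reporter transcript level, measured by RT-PCR with fluorescent primer extension and capillary electrophoresis after 24 h dosing of transfected HepG2 cells. Activity in either direction fitted relative to DMSO control.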

[3] = ATG_PXRE_CIS: Attagene CIS-FACTORIAL HepG2 Assay for human Pregnane X Receptor Element (PXRE) (AID 2282957); conditions: HepG2 Attagene CIS-FACTORIAL PXRE reporter, mRNA; actives raise or lower the signal
Outline: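 Fluorescent capillary electrophoresis of amplified reporter cDNA gave the signal, collected 24 h after dosing HepG2 cells that held transfected cis-element reporter constructs.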

[4] = ATG_PPRE_CIS: Attagene CIS-FACTORIAL HepG2 Assay for human Peroxisome Proliferator-activated Response Element (PPRE) (AID 2282958); conditions: HepG2 PPRE cis-element reporter, Attagene transcription factor profiling; actives raise or lower the signal
Outline: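 Cells are first transfected transiently with the multiplexed reporter library, then dosed for 24 h. Total RNA is reverse-transcribed, amplified, fluorescently end-labeled and HpaI-cut before capillary electrophoresis; activity is fitted bidirectionally against DMSO controls.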

[5] = ATG_RORE_CIS: Attagene CIS-FACTORIAL HepG2 Assay for human RAR-related Orphan Receptor Element (RORE) (AID 2282959); conditions: HepG2 Attagene cis-factorial RORE reporter, mRNA; actives raise or lower the signal
Outline: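 Cells were HepG2 carrying transfected cis-regulated reporter constructs, dosed for 24 hours. Total RNA was reverse-transcribed and reporter cDNA amplified, fluorescently labeled and sized by capillary electrophoresis. Activity was fitted bidirectionally relative to DMSO.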

[6] = ATG_Sox_CIS: Attagene CIS-FACTORIAL HepG2 Assay for human SRY-box transcription factor (SOX) (AID 2282960); conditions: HepG2 Attagene cis-factorial SOX reporter, mRNA; actives raise or lower the signal
Outline: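 Transient MRTU transfection of HepG2; 24 h compound incubation; TriZol RNA, oligo(dT) RT, PCR, 6-FAM primer extension, HpaI cut, CE. Bidirectional fit, DMSO = baseline.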

[7] = target: Transcription factor Sp1 (Homo sapiens) (UniProt P08047); test: ATG_Sp1_CIS: Attagene CIS-FACTORIAL HepG2 Assay for human Specificity Protein 1 (Sp1) (AID 2282961); conditions: HepG2 Sp1 cis-reporter transcription, actives raise or lower the signal
Chain of Transcription factor Sp1 (Homo sapiens) (P08047 whole entry, looked up): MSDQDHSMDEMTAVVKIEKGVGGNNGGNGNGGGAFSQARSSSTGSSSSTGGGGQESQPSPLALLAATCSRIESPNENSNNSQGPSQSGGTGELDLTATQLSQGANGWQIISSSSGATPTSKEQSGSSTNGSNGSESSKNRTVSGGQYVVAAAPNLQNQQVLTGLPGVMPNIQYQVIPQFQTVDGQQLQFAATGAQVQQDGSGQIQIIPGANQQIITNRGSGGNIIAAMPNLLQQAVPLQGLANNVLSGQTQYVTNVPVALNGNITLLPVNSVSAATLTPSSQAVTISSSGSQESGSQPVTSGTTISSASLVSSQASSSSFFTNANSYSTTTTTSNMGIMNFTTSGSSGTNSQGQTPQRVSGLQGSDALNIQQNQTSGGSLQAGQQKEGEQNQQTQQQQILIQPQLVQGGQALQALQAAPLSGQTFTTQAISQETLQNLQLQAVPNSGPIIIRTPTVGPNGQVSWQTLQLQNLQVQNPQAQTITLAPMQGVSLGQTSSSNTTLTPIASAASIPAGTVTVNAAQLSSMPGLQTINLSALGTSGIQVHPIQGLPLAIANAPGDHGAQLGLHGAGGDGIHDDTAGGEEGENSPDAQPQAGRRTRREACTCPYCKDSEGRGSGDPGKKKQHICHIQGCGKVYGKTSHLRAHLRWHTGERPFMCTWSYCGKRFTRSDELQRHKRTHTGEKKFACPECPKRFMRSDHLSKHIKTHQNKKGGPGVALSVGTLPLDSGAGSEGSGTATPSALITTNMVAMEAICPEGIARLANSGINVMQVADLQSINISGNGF
Outline: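 Endogenous Sp1 activity was gauged in human liver HepG2 cells bearing transfected reporter units under a cis-regulating promoter. After 24 h dosing, reporter mRNA was quantified by RT-PCR with capillary electrophoresis, and activity fitted bidirectionally versus DMSO.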

[8] = ATG_SREBP_CIS: Attagene CIS-FACTORIAL HepG2 Assay for human Sterol Regulatory Element Binding (SREBP) (AID 2282962); conditions: HepG2 Attagene cis-factorial SREBP reporter, mRNA; actives raise or lower the signal
Outline: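 Endogenous SREBP activity read as cis-element-driven reporter transcript in transiently transfected HepG2, 24 h post-dosing; quantified via RT-PCR plus capillary electrophoresis of fluorescent fragments. Gain or loss of signal fitted relative to DMSO baseline.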

[9] = target: Signal transducer and activator of transcription 3 (Homo sapiens) (UniProt P40763); test: ATG_STAT3_CIS: Attagene CIS-FACTORIAL HepG2 Assay for human Signal Transducer and Activator of Transcription 3 (STAT3) (AID 2282963); conditions: HepG2, Attagene cis-factorial STAT3 reporter transcription; actives raise or lower the signal
Chain of Signal transducer and activator of transcription 3 (Homo sapiens) (P40763 whole entry, looked up): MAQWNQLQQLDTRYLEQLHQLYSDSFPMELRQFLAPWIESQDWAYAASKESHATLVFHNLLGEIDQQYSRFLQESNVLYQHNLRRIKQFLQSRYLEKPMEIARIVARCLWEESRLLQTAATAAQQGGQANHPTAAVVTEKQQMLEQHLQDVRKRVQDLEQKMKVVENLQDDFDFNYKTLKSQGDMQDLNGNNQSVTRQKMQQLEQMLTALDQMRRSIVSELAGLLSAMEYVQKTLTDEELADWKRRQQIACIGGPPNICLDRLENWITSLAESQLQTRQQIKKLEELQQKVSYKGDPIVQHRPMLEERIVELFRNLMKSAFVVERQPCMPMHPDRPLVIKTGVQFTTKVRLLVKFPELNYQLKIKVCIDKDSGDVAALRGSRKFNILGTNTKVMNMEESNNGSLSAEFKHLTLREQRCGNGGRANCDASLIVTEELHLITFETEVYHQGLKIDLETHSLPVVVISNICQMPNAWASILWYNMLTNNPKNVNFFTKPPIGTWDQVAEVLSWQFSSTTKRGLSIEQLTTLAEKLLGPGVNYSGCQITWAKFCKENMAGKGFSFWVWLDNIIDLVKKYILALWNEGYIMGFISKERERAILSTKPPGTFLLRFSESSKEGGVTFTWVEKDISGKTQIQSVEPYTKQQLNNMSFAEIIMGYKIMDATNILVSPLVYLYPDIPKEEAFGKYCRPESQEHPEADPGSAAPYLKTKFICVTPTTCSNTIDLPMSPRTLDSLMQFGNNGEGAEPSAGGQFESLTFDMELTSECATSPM
Outline: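 Uses human liver HepG2 transiently carrying cis-regulated reporter transcription units. Following 24 h dosing, reporter mRNA induction was detected by RT-PCR and capillary electrophoresis, analysed bidirectionally versus DMSO.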

[10] = ATG_TA_CIS: Attagene CIS-FACTORIAL HepG2 Assay for human TA Basal Promoter (AID 2282964); conditions: HepG2 Attagene CIS-factorial TA basal promoter reporter; actives raise or lower the signal
Outline: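 HepG2 cells transiently transfected with multiplexed cis-promoter reporter units, dosed 24 h. Reporter mRNA measured by RT-PCR, 6-FAM labelling, HpaI digestion and capillary electrophoresis; bidirectional fit versus DMSO baseline, serving as background control.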

[11] = ATG_TCF_b_cat_CIS: Attagene CIS-FACTORIAL HepG2 Assay for human T-Cell-Factor with beta-catenin (TCF/b-cat) (AID 2282965); conditions: HepG2 TCF/beta-catenin cis-reporter transcription, actives raise or lower the signal
Outline: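 In this cis-format system, transfected HepG2 cells report endogenous transcription factor activity. Readout after 24 h exposure is reporter transcript abundance from RT-PCR and capillary electrophoresis, analysed for gain or loss of signal versus DMSO.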

[12] = ATG_TGFb_CIS: Attagene CIS-FACTORIAL HepG2 Assay for human Transforming Growth Factor (TGF) (AID 2282967); conditions: HepG2 Attagene CIS TGFb reporter, mRNA transcription; actives raise or lower the signal
Outline: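 HepG2 cells transiently transfected with cis-promoter-driven multiplexed reporter units; 24 h compound exposure. Reporter mRNA measured by RT-PCR, 6-FAM labeling, HpaI digestion and capillary electrophoresis; bidirectional fit versus DMSO baseline.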

[13] = ATG_VDRE_CIS: Attagene CIS-FACTORIAL HepG2 Assay for human Vitamin D Receptor Element (VDRE) (AID 2282968); conditions: HepG2 VDRE cis-reporter transcription, actives raise or lower the signal
Outline: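 Transfected HepG2 reporter cells, chemical treatment 24 h. RNA isolated, cDNA amplified with reporter-specific primers, products analysed by capillary electrophoresis. Endpoint fitted in both directions versus DMSO.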

[14] = target: X-box-binding protein 1 (Homo sapiens) (UniProt P17861); test: ATG_Xbp1_CIS: Attagene CIS-FACTORIAL HepG2 Assay for human X-box Binding Protein 1 (XBP1) (AID 2282972); conditions: HepG2 XBP1 cis-element reporter, Attagene multiplex; actives raise or lower the signal
Chain of X-box-binding protein 1 (Homo sapiens) (P17861 whole entry, looked up): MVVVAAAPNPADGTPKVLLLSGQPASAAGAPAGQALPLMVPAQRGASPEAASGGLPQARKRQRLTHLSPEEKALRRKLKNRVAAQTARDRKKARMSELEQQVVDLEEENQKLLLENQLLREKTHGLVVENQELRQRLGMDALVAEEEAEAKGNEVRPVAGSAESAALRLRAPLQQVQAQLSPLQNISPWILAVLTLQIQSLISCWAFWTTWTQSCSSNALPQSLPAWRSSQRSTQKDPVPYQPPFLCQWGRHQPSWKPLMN
Outline: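 Reporter transcripts were quantified by RT-PCR with fluorescent primer extension and capillary electrophoresis after 24 h chemical exposure. Cells: transiently transfected HepG2 carrying cis-regulated reporter constructs; data fitted bidirectionally relative to DMSO.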

[15] = ATG_TAL_CIS: Attagene CIS-FACTORIAL HepG2 Assay for human TAL Basal Promoter (AID 2282966); conditions: HepG2 Attagene cis-factorial TAL promoter reporter; actives raise or lower the signal;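 note: background control endpoint measuring basal TAL promoter reporter mRNA not a specific factor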
Outline: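 Transiently transfected HepG2 (cis-regulated reporter units), 24 h treatment, mRNA read by fluorescent CE after RT-PCR; bidirectional fit, DMSO baseline.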

[16] = target: Estrogen receptor (Homo sapiens) (UniProt P03372); test: ATG_ERa_TRANS: Attagene TRANS-FACTORIAL HepG2 Assay for human Estrogen Receptor alpha (ERa) (AID 2282970; active = hit-call score of the fitted dose curve at least 0.9, where 1 is the maximum); conditions: HepG2 Attagene TRANS ERa GAL4 reporter, mRNA
Chain of Estrogen receptor (Homo sapiens) (P03372 whole entry, looked up, the tested form may be a part): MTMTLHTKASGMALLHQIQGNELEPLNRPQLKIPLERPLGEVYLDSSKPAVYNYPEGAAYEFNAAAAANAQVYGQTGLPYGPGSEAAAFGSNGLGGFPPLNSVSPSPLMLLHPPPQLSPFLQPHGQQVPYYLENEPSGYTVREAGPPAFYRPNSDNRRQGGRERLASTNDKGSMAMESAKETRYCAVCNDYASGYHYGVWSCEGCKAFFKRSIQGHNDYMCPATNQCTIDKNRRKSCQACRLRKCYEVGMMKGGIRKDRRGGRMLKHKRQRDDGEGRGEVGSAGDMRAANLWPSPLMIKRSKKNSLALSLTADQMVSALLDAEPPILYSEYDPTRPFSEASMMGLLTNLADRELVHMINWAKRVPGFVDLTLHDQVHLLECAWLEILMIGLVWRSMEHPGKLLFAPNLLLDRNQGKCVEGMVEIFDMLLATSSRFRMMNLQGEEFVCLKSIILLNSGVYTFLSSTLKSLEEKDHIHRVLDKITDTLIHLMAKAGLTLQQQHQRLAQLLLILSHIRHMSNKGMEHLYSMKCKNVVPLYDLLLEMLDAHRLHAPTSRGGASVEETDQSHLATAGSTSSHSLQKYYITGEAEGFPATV
Outline: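 One of 30 multiplexed endpoints from a HepG2 TRANS system, this one reports ERa-Gal4-driven reporter mRNA. Transcripts were quantified 24 hours post-dosing by fluorescent RT-PCR and capillary electrophoresis, with activity scored as induction over DMSO.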

[17] = target: Nuclear receptor subfamily 1 group I member 3 (Homo sapiens) (UniProt Q14994); test: ATG_CAR_TRANS: Attagene TRANS-FACTORIAL HepG2 Assay for human Constitutive Androstane Receptor (CAR) (AID 2282969; active = hit-call score of the fitted dose curve at least 0.9, where 1 is the maximum;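 note: activators raise reporter mRNA above DMSO so AC50 marks induction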); conditions: HepG2 Attagene TRANS-FACTORIAL CAR reporter
Chain of Nuclear receptor subfamily 1 group I member 3 (Homo sapiens) (Q14994 whole entry, looked up, the tested form may be a part): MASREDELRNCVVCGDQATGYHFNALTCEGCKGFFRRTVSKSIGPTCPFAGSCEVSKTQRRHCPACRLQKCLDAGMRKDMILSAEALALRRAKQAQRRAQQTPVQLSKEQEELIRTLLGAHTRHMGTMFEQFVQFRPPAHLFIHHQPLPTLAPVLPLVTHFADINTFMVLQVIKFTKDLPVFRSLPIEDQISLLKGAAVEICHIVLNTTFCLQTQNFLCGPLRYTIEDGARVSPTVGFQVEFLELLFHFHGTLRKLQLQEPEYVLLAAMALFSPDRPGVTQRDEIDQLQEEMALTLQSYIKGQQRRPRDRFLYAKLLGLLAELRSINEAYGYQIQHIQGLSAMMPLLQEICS
Outline: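 Steps: transient transfection of HepG2 with multiple GAL4-UAS reporter units; 24 h compound incubation; RNA isolation, RT-PCR, 6-FAM primer extension, HpaI digest; capillary electrophoresis. Gain-of-signal relative to DMSO negative control.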

[18] = ATG_M_19_TRANS: Attagene TRANS-FACTORIAL HepG2 Assay for M19 Transcription Factor (Internal Marker) (AID 2282974; active = hit-call score of the fitted dose curve at least 0.9, where 1 is the maximum); conditions: HepG2 Attagene TRANS-FACTORIAL M19 internal marker reporter
Outline: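 Cells: human HepG2, transiently transfected with multiplexed reporter transcription units. Exposure: 24 h. Detection: RT-PCR of reporter mRNA with capillary electrophoresis. Analysis: gain-of-signal vs DMSO.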

[19] = target: Steroid hormone receptor ERR1 (Homo sapiens) (UniProt P11474); test: ATG_ERRa_TRANS: Attagene TRANS-FACTORIAL HepG2 Assay for human Estrogen-Related Receptor alpha (ERRa) (AID 2282971; active = hit-call score of the fitted dose curve at least 0.9, where 1 is the maximum); conditions: HepG2 Attagene TRANS reporter, ERRa transactivation
Chain of Steroid hormone receptor ERR1 (Homo sapiens) (P11474 whole entry, looked up, the tested form may be a part): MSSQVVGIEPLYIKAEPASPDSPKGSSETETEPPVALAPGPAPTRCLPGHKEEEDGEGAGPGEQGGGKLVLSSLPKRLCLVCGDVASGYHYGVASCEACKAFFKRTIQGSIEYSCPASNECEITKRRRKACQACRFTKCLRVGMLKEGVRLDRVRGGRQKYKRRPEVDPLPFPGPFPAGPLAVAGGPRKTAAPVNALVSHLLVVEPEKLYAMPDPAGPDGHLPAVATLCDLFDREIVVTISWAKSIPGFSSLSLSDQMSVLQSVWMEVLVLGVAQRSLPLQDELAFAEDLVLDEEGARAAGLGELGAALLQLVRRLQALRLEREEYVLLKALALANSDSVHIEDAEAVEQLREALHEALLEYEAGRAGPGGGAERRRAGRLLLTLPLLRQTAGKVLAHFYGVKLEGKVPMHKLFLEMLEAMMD
Outline: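 HepG2 cells transiently transfected with multiplexed GAL4-UAS reporter units reading chimeric ERRa-Gal4 activity; 24 h compound exposure. Reporter mRNA measured by RT-PCR, 6-FAM labelling, HpaI digest and capillary electrophoresis; gain of signal fitted versus DMSO baseline.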

[20] = target: Androgen receptor (Homo sapiens) (UniProt P10275); test: ATG_AR_TRANS: Attagene TRANS-FACTORIAL HepG2 Assay for human Androgen Receptor (AR) (AID 2282973; active = hit-call score of the fitted dose curve at least 0.9, where 1 is the maximum); conditions: HepG2 Attagene TRANS-FACTORIAL AR reporter transcription
Chain of Androgen receptor (Homo sapiens) (P10275 whole entry, looked up, the tested form may be a part): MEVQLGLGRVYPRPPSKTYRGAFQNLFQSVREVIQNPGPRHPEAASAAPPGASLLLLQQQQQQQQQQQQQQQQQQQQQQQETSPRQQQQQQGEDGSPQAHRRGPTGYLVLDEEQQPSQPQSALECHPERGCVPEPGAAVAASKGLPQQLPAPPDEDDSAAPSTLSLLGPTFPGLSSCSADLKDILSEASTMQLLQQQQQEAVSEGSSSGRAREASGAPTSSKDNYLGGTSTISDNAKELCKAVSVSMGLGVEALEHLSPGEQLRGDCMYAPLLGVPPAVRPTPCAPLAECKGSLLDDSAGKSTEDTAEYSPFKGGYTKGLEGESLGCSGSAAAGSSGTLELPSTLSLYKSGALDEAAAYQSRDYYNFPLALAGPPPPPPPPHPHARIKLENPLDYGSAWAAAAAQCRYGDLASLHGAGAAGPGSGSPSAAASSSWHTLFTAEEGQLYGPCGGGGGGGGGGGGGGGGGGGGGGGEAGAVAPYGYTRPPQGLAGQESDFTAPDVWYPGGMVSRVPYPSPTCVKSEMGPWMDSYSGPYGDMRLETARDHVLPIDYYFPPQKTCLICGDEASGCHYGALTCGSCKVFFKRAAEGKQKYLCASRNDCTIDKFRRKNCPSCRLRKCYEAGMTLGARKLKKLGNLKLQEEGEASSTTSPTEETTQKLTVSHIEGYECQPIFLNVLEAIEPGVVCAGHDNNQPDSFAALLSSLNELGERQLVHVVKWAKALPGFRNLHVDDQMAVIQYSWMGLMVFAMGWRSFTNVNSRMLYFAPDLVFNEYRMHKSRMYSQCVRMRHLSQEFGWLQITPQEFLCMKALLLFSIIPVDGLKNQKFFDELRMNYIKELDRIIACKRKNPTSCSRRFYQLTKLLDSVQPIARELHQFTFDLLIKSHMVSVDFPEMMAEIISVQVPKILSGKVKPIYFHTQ
Outline: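 HepG2 cells transiently transfected with multiplexed GAL4-UAS reporter units and chimeric NR-Gal4 fusion; 24 h compound exposure. Reporter mRNA measured by RT-PCR, 6-FAM labelling, HpaI digestion and capillary electrophoresis; gain-of-signal fitted relative to DMSO baseline.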

Measured: AC50

Oc1ccccc1Br
not listed: [15] | [16] | [17] | [18] | [19] | [20]
inactive: all other assays above

Cc1cc(C)c(C(=O)P(=O)(c2ccccc2)c2ccccc2)c(C)c1
active: [3] 0.199 µM | [5] 51 µM | [8] 41.1 µM | [9] 53.7 µM | [10] 45 µM | [13] 0.54 µM | [16] 25.5 µM | [14] 53.4 µM
inactive: [1] | [2] | [4] | [7] | [11] | [15] | [12]

CCCCc1ccc(O)cc1
active: [16] 4.66 µM
not listed: [13] | [19] | [20]
inactive: all other assays above

CN(C)C(=O)Cl
not listed: [15] | [16] | [17] | [18] | [20]
inactive: all other assays above

Nc1ccc([N+](=O)[O-])cc1Cl
active: [3] 67.3 µM
not listed: [6] | [17] | [19]
inactive: all other assays above

Cc1cccc(N)c1
not listed: [6] | [16] | [17] | [18] | [19] | [20]
inactive: all other assays above

CCOC(=O)c1ccccc1N
active: [3] 39.6 µM
not listed: [6] | [17] | [18] | [19] | [20]
inactive: all other assays above

CCCN(CCC)c1c([N+](=O)[O-])cc(C(C)C)cc1[N+](=O)[O-]
active: [3] 1.08 µM
not listed: [6] | [19] | [20]
inactive: all other assays above

Oc1ccc(I)cc1
active: [16] 19.7 µM
not listed: [6] | [17] | [19] | [20]
inactive: all other assays above

NNC(N)=S
not listed: [16] | [17] | [19] | [20]
inactive: all other assays above

Cc1ccc2c(c1N)C(=O)c1ccccc1C2=O
active: [3] 4.09 µM | [16] 4.04 µM
not listed: [13] | [15] | [20]
inactive: all other assays above

ClC1=C(Cl)C2(Cl)C3C(Cl)C(Cl)CC3C1(Cl)C2(Cl)Cl (stereo unspecified)
active: [3] 2.38 µM | [10] 39.1 µM | [11] 27.1 µM | [13] 3.76 µM | [16] 13.4 µM
not listed: [15] | [18] | [19]
inactive: all other assays above

COCCOCCO
not listed: [6] | [16] | [18] | [20]
inactive: all other assays above
